Laboratory results as given in PubChem BioAssay AID485314 (National Center for Advancing Translational Sciences (NCATS), 2010).
The campaign covered roughly 340,000 compounds. About 4,500 (1.3%) were called active. Not shown: some 5% with an inconclusive outcome. Shown is part of a subset that was picked to be rich in actives. Values without a mark were called inactive. Calls follow the shape of the dose curve; as a rule, active = well fitted inhibition curve with a large enough effect; inconclusive = small, poorly fitted or top-dose-only effect, or another doubt; inactive = no such curve, though single readings can be large or run the other way.

Each molecule was assayed against DNA polymerase beta (Homo sapiens) (UniProt P06746) (assay: qHTS Assay for Inhibitors of DNA Polymerase Beta). Details: Pol beta primer extension/strand displacement, fluorescence kinetic; series mostly up to 114 µM; activity change, negative = inhibition: at the top concentration.
How it was run: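 10 nM enzyme + cpd, 15 min RT; start with substrate 50 nM final; read 0 min and after 10 min RT. Corrected, normalized data; 4-parameter Hill curve fit.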
% is scaled to controls: 0 for no effect and ±100 for the full control effect; potency is read from the fitted curve at half-maximal effect.

Row | SMILES | activity change, negative = inhibition | Potency
1 | Cc1nn2c(=O)cc(COC(=O)c3ccccc3NC(=O)COc3ccccc3C)nc2s1 | 32.7% | –
2 | COc1cccc(-c2nc(CS(=O)(=O)CC(=O)N3CCN(c4cc(C)ccc4C)CC3)c(C)o2)c1 | -0.161% | –
3 | O=C(COc1ccc(/C=N/NC(=O)c2ccc(O)cc2)cc1)Nc1ccc([N+](=O)[O-])cc1 | – | 2.24 µM (active)
4 | O=c1c(NCc2cccs2)nccn1-c1ccccc1 | -23.5% | –
5 | COc1cccc(CNS(=O)(=O)c2ccc3c(c2)CC(C)N3C(C)=O)c1 (centres undefined) | 10.6% | –
6 | Cc1cc(C)c2nc3nc(C)cc(C)c3c(N)c2c1 | – | 39.8 µM (active)
7 | Cc1ccc2nc(/C(C#N)=C/c3ccc(-c4ccc(C(=O)OC(C)C)cc4)o3)[nH]c2c1 | – | 28.2 µM (active)
8 | CCC(=O)N1CCc2cc(S(=O)(=O)NC(CC(C)C)C(=O)NCCc3cccc(C)c3)ccc21 (centres undefined) | -3.09% | –
9 | CCOc1ccc(Nc2ncnc3scc(-c4ccc(OC)cc4)c23)cc1 | 3.28% | –
10 | O=C(NCCc1ccco1)c1nn(Cc2ccccc2)c(=O)c2ccccc12 | – | 44.7 µM (active)
11 | COc1ccccc1C(=O)N/C(=C/c1ccco1)C(=O)Nc1ccc(C(=O)O)cc1 | – | 50.1 µM (active)
12 | Cc1cc(F)ccc1NS(=O)(=O)c1ccc(-n2cccn2)cc1 | 1.11% | –
13 | Cc1c(Cl)cccc1NC(=O)C(=O)NCCc1csc2nc(-c3ccccc3F)nn12 | 12.1% | –
14 | Cc1cc(C)nc(N2CCN(c3ncnc4c3oc3ccccc34)CC2)n1 | 2.21% | –
15 | CCN(CC)S(=O)(=O)c1nnc(NC(=O)COc2ccccc2Cl)s1 | -0.683% | –
16 | O=C(CSc1nc2ccccc2o1)N/N=C/c1ccccc1C(=O)O | 29.7% | –
17 | CCc1nnc(NC(=O)c2sc3nc(C)cc(COC)c3c2N)s1 | -0.594% | –
18 | COc1ccc(CNC(=O)c2cc3c(-c4ccccc4F)nn(C)c3s2)c(OC)c1 | 1.71% | –
19 | Cc1ccc(NC(=O)CCC(=O)c2ccc(Br)cc2)cc1 | – | 89.1 µM (active)
20 | O=C(CSCc1cnn(-c2ccccc2)c1-n1cccc1)NCc1ccc(Cl)cc1 | -18.2% | –
21 | CC(=O)c1ccc(NC(=O)CCc2nc(-c3ccc(C)cc3)no2)cc1 | -29.3% | –
22 | Cc1cccc(CCNC(=O)c2ccc3c(c2)nc2n3CCC(C)C2)c1 (centres undefined) | -17.9% | –
23 | COc1cccc(NC(=O)CSc2cc(=O)n(C)c3ccc(Cl)cc23)c1 | 17.1% | –
24 | COc1cc(/C=C2/C(=O)NN(c3ccc(F)cc3)C2=O)cc([N+](=O)[O-])c1O | -29.4% | –
25 | CC(C)c1ccc(Cn2c(COc3ccccc3)nc3ccccc32)cc1 | 19.8% | –

Row | SMILES | activity change, negative = inhibition | Potency
26 | O=c1c2ccccc2c(-c2ccc(Br)cc2)nn1Cc1ccccc1 | 1.64% | –
27 | O=C(NC(=S)NC1CCS(=O)(=O)C1)c1cccc([N+](=O)[O-])c1 (centres undefined) | 31.6% | –
28 | COc1cccc(-c2nnc3n(CCc4ccccc4)c(=O)c4ccccc4n23)c1O | 2.27% | –
29 | Cc1ccc(CCNC(=O)c2nnc(Cc3cccc(F)c3)o2)cc1 | 1.44% | –
30 | Cc1ccc(N2CC(C(=O)Nc3ccc(S(=O)(=O)N4CCCC4)cc3)CC2=O)cc1C (centres undefined) | 1.24% | –
31 | CCc1ccc(NC(=O)N2CCN(C(=O)c3nsc4ccccc34)CC2)cc1 | 40.9% | –
32 | N#Cc1c(-c2ccc(F)cc2)nc(-c2ccccc2)[nH]c1=O | 1.71% | –
33 | COc1ccccc1-c1cc2nc(C)c(CCC(=O)O)c(C)n2n1 | 7.49% | –
34 | COc1ccc(S(=O)(=O)NCc2cccn2Cc2cccc(C)c2)cc1Cl | -0.864% | –
35 | Cc1ccc(C)c(Oc2c(C(F)(F)F)oc3c(CN4CCN(C)CC4)c(O)ccc3c2=O)c1 | -17.9% | –
36 | Cc1ccc(NC(=O)c2nc(S(=O)(=O)Cc3cccc(C)c3)ncc2Cl)cc1 | 16.3% | –
37 | CCC(C)Nc1oc(-c2ccc(COc3ccc(Cl)cc3)o2)nc1C#N (centres undefined) | -4.08% | –
38 | COc1ccccc1Nc1c2c(nc3ccc(NC(=O)/C=C/c4cc(OC)c(OC)c(OC)c4)cc13)CCCC2 | -13% | –
39 | Cc1ccc(C)c(N2CCN(C(c3ccccc3)c3nnc(-c4ccccc4)o3)CC2)c1 (centres undefined) | 2.47% | –
40 | CCOc1ccc(N(C)S(=O)(=O)c2cc(-c3cnc(C)o3)ccc2OC)cc1 | 3.9% | –
41 | CCN1CCN(CCCNC(=O)c2ccc3c(c2)sc2nc(-c4ccc(OC)cc4)cn23)CC1 | 0.356% | –
42 | O=C1Cc2cc(S(=O)(=O)Nc3ccc(OC(F)(F)F)cc3)cc3c2N1CCC3 | -15.2% | –
43 | COc1ccc2nc(SCc3ccccc3)nc(C)c2c1 | -28.5% | –
44 | COc1ccc(OC)c(NC(=O)CSc2nc3ccccc3nc2N2CCCCC2)c1 | -7.89% | –
45 | CC(C)c1ccc(C(=O)OC2CCOC2=O)cc1 (centres undefined) | – | 20 µM (active)
46 | Cc1cccc(-c2nc(SCc3ccc(Br)cc3)n3[nH]c(=O)cc3n2)c1 | -25.2% | –
47 | COc1ccc(-c2c(C)c3ccc(O)c(CN4CCCC4)c3oc2=O)cc1OC | 1.07% | –
48 | Cc1ccc(NNC(=O)C2CCC2)cc1C | -17.5% | –
49 | CN(C)CCNC(=O)c1[nH]nc2c1CCc1ccccc1-2 | 4.83% | –
50 | O=C(NC(=O)c1ccc(Cl)c(Cl)c1)OC1CCS(=O)(=O)C1 (centres undefined) | – | 89.1 µM (active)

Row | SMILES | activity change, negative = inhibition | Potency
51 | O=C(NCc1ccccc1Cl)C1=Cc2cc(Br)ccc2OC1 | 1.78% | –
52 | CCCn1c2ccccc2c2cnn(CC(=O)N(CC)c3cc(C)ccc3C)c(=O)c21 | 1.29% | –
53 | Cc1ccc(-n2nc(C)c(C(=O)O)c2-n2cccc2)cc1 | – | 12.6 µM (active)
54 | Cc1cc(C)c2nc(-c3ccco3)cc(C(=O)O)c2c1 | – | 7.08 µM (active)
55 | COc1cc2nc(NCC(C)c3ccccc3)n3nc(-c4ccccc4)nc3c2cc1OC (centres undefined) | 33.3% | –
56 | COC(=O)c1ccc(COc2ccc(/C=C/C(=O)c3ccc(OC)c(CSCC(=O)O)c3)cc2OC)cc1 | – | 31.6 µM (active)
57 | Cc1cccc(N2CCN(S(=O)(=O)c3ccc4[nH]c5c(c4c3)CCCCC5)CC2)c1C | 5.75% | –
58 | O=C(Nc1nnc(Cc2ccccc2)s1)c1cnccn1 | 5.98% | –
59 | Cc1ccc(NC(=O)c2ccc(CN3CC(=O)N4CCCCC4C3=O)cc2)c(Cl)c1 (centres undefined) | 2.76% | –
60 | COc1ccc(C(=O)/C=C/c2ccc(OC3CSC3)cc2)cc1 | -23.2% | –
61 | Cc1nc2c(c(=O)n1Cc1ccco1)c1nc3ccccc3nc1n2Cc1ccccc1 | – | 20 µM (active)
62 | C=Cc1ccc(Cn2c(C(=O)O)c(CNC3CCCC3)c3ccc(C)cc32)cc1 | -0.255% | –
63 | Cc1ccc(CN2CCC(CNC(=O)c3cnn(-c4ccccc4Cl)c3C3CCN(C(=O)OC(C)(C)C)CC3)CC2)cc1 | 3.23% | –
64 | O=c1[nH]c(N2CCOCC2)nc2ccccc12 | -8.66% | –
65 | CCOC(=O)c1c(NC(=O)COc2cc(C)ccc2C(C)C)sc(C)c1C | 0.757% | –
66 | COc1cccc(NC(=O)Nc2ccc3c(c2)N(C)C(=O)c2ccccc2S3)c1 | -11.2% | –
67 | Cc1cccc(Cn2c(SCc3ccc(C(=O)N4CCC(C)CC4)cc3)nc3ccncc32)c1 | 19.7% | –
68 | COc1ccc(Cn2ccnc2SCC(=O)Nc2ccc3c(c2)OCO3)cc1 | 0.783% | –
69 | Cc1ccc(OC(=O)CCC(=O)Nc2ccc(Br)cc2)cc1 | 5.33% | –
70 | CCc1ccc(NC(=O)c2cc(S(=O)(=O)NC3CCCCCC3)ccc2F)cc1 | 1.54% | –
71 | CCc1nn(CC(=O)N2CCN(CC)CC2)c(=O)c2cccn12 | 1.16% | –
72 | CCN(CCCNC(=O)CSc1cc(=O)n(C)c2cc(Cl)ccc12)c1cccc(C)c1 | -18.6% | –
73 | Cc1cc(C)c(-c2n[nH]c3c2C(c2ccccc2F)N(CCO)C3=O)c(O)c1 (centres undefined) | -23.3% | –
74 | Cc1cccc(-n2c(C)cc(/C=N\NC(=O)c3cccs3)c2C)c1 | 6.08% | –
75 | CC1(C)N=C(SCc2ccccc2Cl)c2ccccc2N1 | 22.9% | –

Row | SMILES | activity change, negative = inhibition | Potency
76 | O=C(Cn1cnc2ccccc21)N/N=C/c1ccco1 | 10.1% | –
77 | O=C(CC1CCCCC1)NCc1ccco1 | -12.9% | –
78 | COc1ccc(CCNC(=O)C(=O)NCC(c2ccco2)S(=O)(=O)c2cccs2)cc1OC (centres undefined) | -9.89% | –
79 | CCc1ccc(N(CC)C(=O)CCn2cnc3onc(-c4ccc(F)cc4)c3c2=O)cc1 | 11.9% | –
80 | CC(C)(C)C1CCC(=NNC(=O)c2cc(-c3ccccc3)n[nH]2)CC1 (centres undefined) | -0.4% | –
81 | COc1ccc(/C=C/C(=O)c2cc(Br)ccc(=O)c2O)cc1 | – | 50.1 µM (active)
82 | COc1ccc(OCC(=O)NNC(=O)c2ccc(-c3ccccc3)cc2)cc1 | – | 44.7 µM (active)
83 | Cc1ccc(C(=O)NC(C)c2ccccc2)cc1Br (centres undefined) | -3.8% | –
84 | N#Cc1c(-c2ccccc2)nc(SCc2cccc(C(F)(F)F)c2)[nH]c1=O | – | 79.4 µM (active)
85 | COc1ccc(Cl)cc1-n1c(CCC(=O)O)ccc1-c1ccc(C)cc1 | – | inactive
86 | N#Cc1ccccc1CN1C(=O)S/C(=C/c2cccn2-c2cccc(C(=O)O)c2)C1=O | – | 11.2 µM (active)
87 | C=CCn1c(CSc2nc3ccccc3s2)nnc1SCC(=O)NCc1ccco1 | – | 39.8 µM (active)
88 | C=C(C)C(=O)Nc1cccc(C2=NOC3(C2)C[C@H](C(N)=O)N(C(=O)C(c2ccccc2)c2ccccc2)C3)c1 (some centres undefined) | – | 14.1 µM (active)
89 | CCc1ccc(NC(=O)Cn2c(=O)n(CCC(=O)NCc3ccc4c(c3)OCO4)c(=O)c3ccccc32)cc1 | 34.8% | –
90 | COc1ccccc1N1CCN(CC(=O)NC(=O)NCc2ccco2)CC1 | 19.7% | –
91 | COc1cccc(NC(=O)CSC2=Nc3ccccc3C3=NC(CC(=O)NC4CCCCC4)C(=O)N23)c1 (centres undefined) | 28.4% | –
92 | Cc1cccc(N2CCN(C(=O)c3cccc(S(=O)(=O)N4CCc5ccccc5C4)c3)CC2C)c1 (centres undefined) | 2.53% | –
93 | CC(C)C(=O)Nc1nc2c(s1)CC(C(C)(C)C)CC2 (centres undefined) | -15.1% | –
94 | CCc1ccccc1NC(=O)CSc1nnc(-c2ccccc2)c(-c2ccccc2)n1 | 3.25% | –
95 | Cc1cc(NC(=O)c2cccc(Cl)c2)ccc1-c1cc2ccccc2oc1=O | -1.24% | –
96 | NC(=O)c1c(NC(=O)CSc2nc(N)cc(=O)[nH]2)sc2c1CCCC2 | -5.47% | –
97 | CC(C)C(c1nnnn1C1CCCCC1)N1CCN(C(=O)c2ccco2)CC1 (centres undefined) | 23.6% | –
98 | Cc1cccc(-n2ccnc2SCC(=O)Nc2cccc3ccccc23)c1C | 10.7% | –
99 | O=C(CC1N=C2c3ccccc3N=C(SCc3ccccc3Cl)N2C1=O)NCc1ccco1 (centres undefined) | – | 12.6 µM (active)
